From PubChem BioAssay
NSD2 HMT inh – NSD2 (human) methyltransferase inhibition; NSD2 peptide methylation, AlphaScreen, 120 min; inhibition, % at 12.5 µM; O96028; actives 0.54% (n = 310,000); in the data active means inhibition above about 50%
SUMO Mot1 rescue – SUMOylation pathway inhibition by Mot1-301 growth rescue; actives 1% (n = 320,000); S. cerevisiae Mot1-301 growth rescue, ATP luminescence, 38.5C; percent above DMSO median, 100 means doubled; growth rescue, % at 18.8 µM;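 active means every valid replicate shows activation above 250% relative to neutral control wells; inactive means the rest, any valid replicate at or below 250%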;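 further: OY570 slx delta 5 strain wells were the positive control but not used for scaling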
Glyco luc inh – N-linked glycosylation inhibition; D54 ERlucT glycosylation luciferase reporter, 24 h; percent of 100 nM tunicamycin response; reporter increase, % at 12.5 µM; actives 0.23% (n = 360,000); AID 588692;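 active means mean luciferase reporter signal, scaled so untreated is 0 and the glycosylation-blocking control 100, at or above a set limit in every replicate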;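 further: luciferase carries N-glycosylation sites so blocking glycosylation raises the light; 0% = median of neutral control wells and 100% = median of 100 nM tunicamycin wells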
CASP6 VEID inh – blocks human caspase-6 cleavage activity | actives 0.53% (n = 350,000) | P55212 | inhibition, % at 12.5 µM | purified caspase-6, Z-VEID-R110 cleavage fluorescence | AID 686996;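 active means mean inhibition across replicates at least about 35%, with every replicate also reaching that limit, limit read from the data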;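 further: 0% = median of neutral control wells and 100% = no fluorescence left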
CDK5 p35 inh – blocks human CDK5/p35 kinase activity | Recombinant CDK5/p35, ADP-Glo luminescence, 60 min | inhibition, % at 10 µM | actives 0.01% (n = 330,000);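 active means highest replicate inhibition of at least 50% and at least 75% of replicates reaching 50%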;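 further: plate controls were DMSO neutral control for no effect and GW8510 at 10 µM for full effect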
Target sequence (Q00535 whole entry, looked up): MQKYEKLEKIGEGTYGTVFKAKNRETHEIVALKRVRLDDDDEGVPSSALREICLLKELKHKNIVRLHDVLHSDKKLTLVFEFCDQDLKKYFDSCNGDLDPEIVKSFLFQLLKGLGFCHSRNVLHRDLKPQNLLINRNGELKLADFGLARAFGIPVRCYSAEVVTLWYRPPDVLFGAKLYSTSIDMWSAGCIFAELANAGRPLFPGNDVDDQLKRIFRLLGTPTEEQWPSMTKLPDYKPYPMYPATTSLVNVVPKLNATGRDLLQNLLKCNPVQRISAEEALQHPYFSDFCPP
Target sequence (Q15078 whole entry, looked up): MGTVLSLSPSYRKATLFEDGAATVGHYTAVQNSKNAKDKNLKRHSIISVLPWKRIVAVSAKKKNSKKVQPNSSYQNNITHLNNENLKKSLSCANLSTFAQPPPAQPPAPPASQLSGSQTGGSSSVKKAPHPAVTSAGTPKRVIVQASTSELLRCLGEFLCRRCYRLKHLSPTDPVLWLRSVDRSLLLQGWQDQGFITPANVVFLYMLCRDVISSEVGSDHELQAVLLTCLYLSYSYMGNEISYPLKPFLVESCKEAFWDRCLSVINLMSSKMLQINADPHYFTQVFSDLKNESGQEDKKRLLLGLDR
ALR H2O2 inh – blocks human ALR sulfhydryl oxidase activity; purified ALR, DTT oxidation, H2O2 HRP-luminol luminescence; actives 3.8% (n = 290,000); inhibition, % (concentration not given with the values); P55789; AID 485317;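 active means mean replicate inhibition above about 79%, with every replicate also reaching it, limit read from the data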
Mot1 SUMO dose – yeast SUMO pathway inhibition in dose response; shares compounds with SUMO Mot1 rescue; S. cerevisiae Mot1-301 galactose growth, ATP luminescence, 24 h; -100 = growth of slx-deleted rescue strain; growth activity, percent, % at 42 µM; 2,300 tested, under 10 active;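 active means Signal drops as the depositor expects, and the fitted half-maximal dose is no more than ten times the top valid tested dose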;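 further: more negative values mean stronger growth rescue toward the control strain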
* = called active by the depositor; nt = not tested or not shown; + = active, no number. Compounds with a hit are over-represented: about 3.9% of the library has one in this group of screens.

SMILES	NSD2 HMT inh	SUMO Mot1 rescue	Glyco luc inh	CASP6 VEID inh	CDK5 p35 inh	ALR H2O2 inh	Mot1 SUMO dose
COc1ccc(-c2cnc3c(c2)C(=O)N([C@H](C)CO)C[C@@H](C)[C@@H](CN(C)C(=O)CN(C)C)O3)cc1	nt	nt	nt	0.6	nt	nt	nt
N#CCC(=O)N/N=C/c1ccc(OS(=O)(=O)c2ccccc2)cc1	-1.3	845.8*	0.3	nt	0.3	-11.0	-1.0
O=C(COC(=O)c1ccc([N+](=O)[O-])o1)NC1CCCC1	4.8	-12.4	1.0	10.2	1.8	nt	nt
CC1(OC(=O)CCc2ccccc2)C(=O)C=C2C=C(c3ccc(C#N)cc3)N(C3CCCC3)C=C2C1=O (configuration not stated)	nt	645.4*	0.3	-0.6	0.8	-18.2	0.2
O=C(C[C@H]1CC[C@@H]2[C@H](COC[C@H](O)CN2C(=O)c2ccc3c(c2)OCO3)O1)NCCN1CCCCC1	nt	nt	nt	-13.8	nt	nt	nt
C[C@H](CO)N1C[C@H](C)[C@H](CN(C)Cc2ccc(C(=O)O)cc2)Oc2ccc(NS(=O)(=O)c3ccc(Cl)cc3)cc2C1=O	nt	nt	nt	-0.1	nt	nt	nt
CCn1c(=O)n(CC)c2cc(N3CCCC3)c(NC(=O)c3cccc(OC)c3)cc21	9.4	-7.8	6.7	-0.1	2.2	65.9	nt
Cc1cc(=O)oc2cc(OCC(=O)N3c4ccccc4CC3C)ccc12 (configuration not stated)	-2.4	nt	22.2	2.1	1.5	1.1	nt
O=C(c1cc2ccccc2o1)N1CCCC1	-1.5	+	-1.6	-2.4	-0.1	1.5	-0.4
Cc1ccc(CC(=O)O/N=C(\N)c2cccc([N+](=O)[O-])c2)cc1	nt	448.1*	1.8	0.4	-0.7	-3.4	0.2
C[C@H](CO)N1C[C@H](C)[C@H](CN(C)Cc2cccc(C(=O)O)c2)OCc2cn(nn2)CCCC1=O	nt	nt	nt	-2.5	nt	nt	nt
CN(Cc1cccs1)C(=O)CCc1c[nH]c2ccccc12	4.7	-12.3	-0.4	0.3	-1.4	nt	nt
N#C/C(=C/c1ccc(N2CCCCC2)o1)C(=O)Nc1ccc(Cl)cc1	-3.1	587.2*	-1.8	nt	-0.5	-1.3	0.4
CO[C@H]1CN(C)C(=O)c2cc(C#N)ccc2OC[C@@H]2O[C@H](CC[C@H]2OC)CCN(C)C(=O)[C@@H]1C	nt	nt	nt	-10.9	nt	nt	nt
Cc1nnc(N=c2ssnc2Cl)o1	nt	605.8*	3.6	21.7	-0.6	30.0	-0.5
CO[C@H]1CN(C)C(=O)c2cc(NC(=O)c3ccccc3F)ccc2OC[C@@H](C)NC[C@@H]1C	nt	nt	nt	-1.8	nt	nt	nt
O=C(c1ccc([N+](=O)[O-])o1)N1CCN(c2nc3c(Cl)cccc3s2)CC1	0.8	769.4*	4.8	3.6	0.7	-46.0	-0.9
Cc1ccc(C(=O)O)cc1N=Cc1cc(Br)cc(Br)c1O	nt	858.1*	0.4	nt	2.6	27.7	0.0
FC(F)(F)c1nnc(-c2ccccc2)nc1Oc1ccc(Cl)cc1Cl	-2.0	738.6*	2.5	nt	-2.1	16.0	0.0
O=C(C[C@@H]1CC[C@H](NC(=O)C2CCOCC2)[C@H](CO)O1)NCC1CC1	nt	nt	nt	2.9	nt	nt	nt
COc1ccc(S(=O)(=O)Cc2ccc(C(=O)NCc3cccs3)o2)cc1	nt	461.8*	-1.8	1.3	0.9	nt	0.0
COc1ccc(/C=N/NC(=O)c2cccnc2)cc1	-0.4	58.6	-0.5	0.7	-2.2	-12.7	nt
O=C(C[C@@H]1C[C@H]2c3cc(NC(=O)C4CCOCC4)ccc3O[C@H]2[C@@H](CO)O1)NCc1cc(F)ccc1F	nt	nt	nt	1.7	nt	nt	nt
COC1=Nc2ccccc2N2CCN=C12	-4.5	nt	1.4	-0.8	nt	nt	nt
CN(C)c1oc(-c2ccccc2Cl)nc1S(=O)(=O)c1ccccc1	nt	635.9*	0.1	2.1	-1.9	-7.3	-0.2
SMILES	NSD2 HMT inh	SUMO Mot1 rescue	Glyco luc inh	CASP6 VEID inh	CDK5 p35 inh	ALR H2O2 inh	Mot1 SUMO dose
O=C(Nc1nc2ccccc2s1)c1cccs1	-11.8	nt	nt	nt	nt	nt	nt
O=C(N/N=C/c1cccnc1)c1cccc(N2CCCC2=O)c1	-0.1	-4.1	-0.8	-2.5	0.3	-10.4	nt
Nc1nnc(SCC(=O)Nc2cccc(Cl)c2)s1	5.8	nt	1.4	-0.5	1.5	nt	nt
Oc1ccc(C(=S)N2CCCCCC2)cc1	16.3	-3.9	0.2	nt	1.8	7.6	nt
CC1(OC(=O)C2CCCC2)C(=O)C=C2C=C(c3ccsc3)OC=C2C1=O (configuration not stated)	nt	505.8*	5.7	6.7	2.8	-5.1	-0.1
CCOC(=O)C1CCN(C(=O)COc2ccc(S(=O)(=O)N3CCOCC3)cc2C)CC1	-1.2	717.9*	-0.1	-0.2	-0.6	3.7	0.4
Cc1ccccc1-c1cnc2c(c1)C(=O)N([C@H](C)CO)C[C@@H](C)[C@H](CN(C)C(=O)CC1CC1)O2	nt	nt	nt	-2.6	nt	nt	nt
O=C(C1CC1)N1C[C@@H]2[C@H](c3ccccc31)[C@H](CO)N2C(=O)Nc1cccc(F)c1	nt	nt	nt	0.6	nt	nt	nt
COCC(=O)N1CC2(C1)[C@@H](c1ccc(-c3ccc(F)cc3)cc1)[C@@H](CO)N2C(=O)C1CC1	nt	nt	nt	-1.0	nt	nt	nt
CC(C)C(=O)Nc1ccc(-c2nc3cccnc3o2)cc1	-4.6	665.8*	-13.6	nt	1.0	1.1	-1.2
C[C@@H]1CN([C@@H](C)CO)C(=O)Cc2cc(NC(=O)C3CCCCC3)ccc2O[C@H]1CN(C)C(=O)Nc1ccc(C(F)(F)F)cc1	nt	nt	nt	-3.5	nt	nt	nt
CSCCC(NC(=O)c1ccco1)C(=O)N1CCN(Cc2ccccc2)CC1 (configuration not stated)	-4.0	425.8*	1.4	-40.6	-0.3	2.6	0.5
O=C(Nc1ccccc1F)C1CCN(C(=O)Cc2ccccc2)CC1	2.3	683.7*	1.2	nt	-1.7	-17.3	0.0
Cc1[nH]c2ccccc2c1C(C[N+](=O)[O-])c1ccco1 (configuration not stated)	nt	3.3	-0.5	5.1	0.4	20.6	nt
CCCCSCCCNC(=O)Nc1cccc(OC)c1	2.0	548.8*	-0.4	-0.3	-1.4	-3.8	-0.8
Cc1noc(C)c1NC(=O)N1C[C@H](O)COC[C@H]2O[C@H](CC(=O)NCC3CCCCC3)CC[C@@H]21	nt	nt	nt	-0.6	nt	nt	nt
COC(=O)c1ccccc1NC(NC(=O)c1ccco1)C(=O)c1ccccc1 (configuration not stated)	1.4	448.5*	-6.6	nt	0.6	-0.2	-0.9
